Source: PubChem BioAssay
Compounds with a hit are over-represented: about 0.39% of the library has one in this group of screens.
Apoferritin bind – candidate novel general anesthetic via apoferritin binding; apoferritin/1-aminoanthracene competitive binding, fluorescence; 350,000 compounds, 0.074% hits; P02791; Potency, µM (titrated, usually from 77.5 µM), most hits filed as inhibitors; AID 485281; note: nearly all actives have a fitted effect of over 20% in size
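Apoferritin-based anesthetic binding model; compound displacement of fluorescent 1-AMA measured as endpoint fluorescence after 10 minutes at room temperature, scaled to free-ligand and complex controls.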
TRPV1 PAM – enhances activation of the human vanilloid receptor TRPV1 | Q8NER1 | TRPV1-expressing cells, Fluo-8 calcium influx, capsaicin EC20 potentiation | potentiation, % at 8.33 µM | 320,000 compounds, 0.02% hits | AID 540277; in the data active = potentiation above about 80%; inconclusive = between about 30% and that limit
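Cells expressing TRPV1 were dye-loaded with Fluo-8 and read kinetically: 10 s baseline, 3 min after compound (agonist portion), then 2 min after EC20 capsaicin (allosteric enhancer portion). Calcium-bound dye fluorescence at 480/520 nm.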
TRPV1 agonist – activates the human vanilloid receptor TRPV1; TRPV1-expressing cells, Fluo-8 calcium influx, agonist mode; activation, % at 8.33 µM; 320,000 compounds, 0.19% hits; AID 540275; in the data active = activation above about 80%; inconclusive = between about 30% and that limit
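Fluo-8 calcium influx in TRPV1-expressing cells, kinetic read (ex 480/em 520 nm). Compound added and read 3 min for agonist activity, followed by capsaicin at EC20 final and 2 min further read for enhancement.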
AT treatment – potential ataxia-telangiectasia treatments restoring KAP-1 phosphorylation; F2112 A-T fibroblasts, KAP-1 phosphorylation AlphaLISA; neocarzinostatin DNA damage 30 min before lysis; Potency, µM (top dose mostly 57.5 µM), usual class: activators; 320,000 compounds, 0.19% hits; AID 485349; note: nearly all actives have a fitted effect of over 45% in size
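hTERT-immortalized A-T patient fibroblasts (F2112), 500 cells/well in OPTI-MEM, 1% FBS, got compounds for 60 min, then NCS for 30 min at 37C. Lysates were then assayed for phospho-KAP-1 by AlphaLISA (anti-pKAP1 donor, anti-KAP1 acceptor beads), 6 hr at 25C.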
CBFb RUNX1 block – blocks binding between human CBF-beta and RUNX1 | Q01196+Q13951 | AlphaScreen CBFb-His/RUNX1-biotin binding, biochemical | Potency, µM (highest dose often 59.8 µM), hits mostly inhibitors | 230,000 tested, under 10 active
Target sequence (Q01196 whole entry, looked up): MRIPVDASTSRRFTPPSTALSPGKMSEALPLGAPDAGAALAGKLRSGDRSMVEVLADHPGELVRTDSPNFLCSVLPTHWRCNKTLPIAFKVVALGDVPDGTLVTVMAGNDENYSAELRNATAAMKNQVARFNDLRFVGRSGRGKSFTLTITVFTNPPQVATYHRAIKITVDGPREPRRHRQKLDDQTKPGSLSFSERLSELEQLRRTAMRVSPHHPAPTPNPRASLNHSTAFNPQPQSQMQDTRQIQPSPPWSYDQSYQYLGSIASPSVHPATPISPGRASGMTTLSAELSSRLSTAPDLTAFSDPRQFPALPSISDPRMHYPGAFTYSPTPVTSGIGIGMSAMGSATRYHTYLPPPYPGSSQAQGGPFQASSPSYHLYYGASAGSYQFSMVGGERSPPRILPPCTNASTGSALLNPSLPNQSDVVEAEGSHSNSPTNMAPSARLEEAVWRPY
Target sequence (Q13951 whole entry, looked up): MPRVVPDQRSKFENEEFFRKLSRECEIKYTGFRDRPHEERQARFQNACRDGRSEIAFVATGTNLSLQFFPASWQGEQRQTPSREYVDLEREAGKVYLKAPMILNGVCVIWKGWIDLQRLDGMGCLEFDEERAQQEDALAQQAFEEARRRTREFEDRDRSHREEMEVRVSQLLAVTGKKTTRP
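Room-temperature protein-protein interaction test with 30 nM each of His-tagged CBF-beta and biotinylated RUNX1, 15 min with compound, then 90 min with nickel plus streptavidin beads. Signal read in AlphaScreen mode.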
A number is an active result. Unless noted, calls come from the whole dose curve; as a rule, active = well fitted curve in the direction sought with a large enough effect; inconclusive = small, poorly fitted or top-dose-only effect, or another doubt; inactive = no such curve, though single readings can be large; an effect the other way counts as inactive or inconclusive.

CON(C)C(=O)Nc1ccc(Br)c(Cl)c1 was read as Apoferritin bind inactive and CBFb RUNX1 block inactive.
For COC(=O)C1=C(c2ccc(Cl)c(C(F)(F)F)c2)C[C@@H]2CC[C@H]1N2C(=O)NCCOc1ccc(OC)cc1 the results were TRPV1 PAM inactive, TRPV1 agonist inactive and AT treatment 20µM.
CCOC(=O)C1CCCN(Cc2ccc(-c3ccccc3)cc2)C1 (stereo not given) was read as Apoferritin bind inactive, TRPV1 PAM inactive, TRPV1 agonist inactive and AT treatment 25µM.
`CCOc1ccc(-c2c(C)n(-c3ccc(OCC)cc3)c3[n+]2CCCCC3)cc1` gave Apoferritin bind inactive, TRPV1 PAM inconclusive, TRPV1 agonist inactive, AT treatment 18µM and CBFb RUNX1 block inactive.
`CCCCn1cc[n+](C)c1` gave Apoferritin bind inactive and CBFb RUNX1 block inactive.
For CN1CCCC(C(O)(c2ccccc2)c2ccccc2)C1 (stereo not given) the results were Apoferritin bind inactive, TRPV1 PAM inactive, TRPV1 agonist inactive, AT treatment 3.2µM and CBFb RUNX1 block inactive.
`CCOC(=O)C1CCN(Cc2ccc(Cl)nc2)CC1` gave Apoferritin bind inactive, TRPV1 PAM inactive, TRPV1 agonist inactive and AT treatment inactive.
For Cc1ccc[n+](CC(=O)c2ccccc2)c1 the results were Apoferritin bind inactive, TRPV1 PAM inactive, TRPV1 agonist inactive and AT treatment 1.1µM.
`O=[N+]([O-])c1ccc(NCc2ccccc2)c2nonc12` gave Apoferritin bind inactive, TRPV1 PAM inactive, TRPV1 agonist 126, AT treatment inactive and CBFb RUNX1 block inactive.
For Nc1c(C(=O)NCCN2CCOCC2)c2nc3ccccc3nc2n1Cc1ccccc1 the results were Apoferritin bind inactive, TRPV1 PAM inactive, TRPV1 agonist inactive, AT treatment 20µM and CBFb RUNX1 block inconclusive.
Screening CCOc1ccc(-n2c(-c3ccoc3)nc3ccccc3c2=O)cc1 returned Apoferritin bind inactive, TRPV1 PAM inactive, TRPV1 agonist inactive, AT treatment inactive and CBFb RUNX1 block inactive.
`ClC1=C(Cl)C(Cl)(C2(Cl)C(Cl)=C(Cl)C(Cl)=C2Cl)C(Cl)=C1Cl` gave Apoferritin bind inactive.
`C/C1=C/C(=O)O[C@@H]2C[C@@H](CC[C@H](C)/C=C\CC1)O[C@@](O)(C1CSC(=O)N1)C2` (stereo not given in full) gave Apoferritin bind inactive and CBFb RUNX1 block inactive.
For BrCC1C[n+]2c(SCc3ccccc3)nc3sc4c(c3c2O1)CCCC4 (stereo not given) the results were Apoferritin bind inactive, TRPV1 PAM inactive, TRPV1 agonist inactive, AT treatment 40µM and CBFb RUNX1 block inactive.
For Nc1c(C(=O)NCCc2ccccc2)c2nc3ccccc3nc2n1CCN1CCOCC1 the results were Apoferritin bind inactive, TRPV1 PAM inactive, TRPV1 agonist inconclusive, AT treatment inactive and CBFb RUNX1 block inconclusive.
COC[C@H]1OC(=O)c2coc3c2[C@@]1(C)C1=C(C3=O)[C@H]2CCC(=O)[C@@]2(C)C[C@H]1OC(C)=O was read as CBFb RUNX1 block inactive.
O=S(=O)(Cl)c1ccccc1 was read as CBFb RUNX1 block inactive.
For C/C(=N\NC(N)=S)C12CC3CC(CC(C3)C1)C2 the results were Apoferritin bind 8.9µM, TRPV1 PAM inactive, TRPV1 agonist inactive, AT treatment inactive and CBFb RUNX1 block inactive.
For CN1/C(=C\C=C2C(=O)NC(=S)NC2=O)C(C)(C)c2ccccc21 the results were Apoferritin bind inactive, TRPV1 PAM inactive, TRPV1 agonist 98, AT treatment inactive and CBFb RUNX1 block inactive.
Screening O=C(Cn1nc(-c2ccc(Cl)cc2)ccc1=O)N1CCC2(CC1)OCCO2 returned Apoferritin bind inconclusive, TRPV1 PAM 105, TRPV1 agonist inactive, AT treatment inactive and CBFb RUNX1 block inactive.
CN1CCCC(C(=O)c2ccc(-c3ccccc3)cc2)C1 (stereo not given) was read as Apoferritin bind inactive, TRPV1 PAM inactive, TRPV1 agonist inactive and AT treatment inactive.
`CC1(C)OC(c2ccccc2)=C/C(=C/C=C2C(=O)NC(=S)NC2=O)O1` gave Apoferritin bind inactive, TRPV1 PAM inactive, TRPV1 agonist inactive, AT treatment inactive and CBFb RUNX1 block inactive.
For CCOC(=O)CC(SP(=O)(OC)OC)C(=O)OCC (stereo not given) the results were CBFb RUNX1 block inactive.
`O=C(Oc1ccc2cc(Br)ccc2c1)N1CCCCCC1` gave Apoferritin bind inactive, TRPV1 PAM inactive, TRPV1 agonist inactive, AT treatment 35µM and CBFb RUNX1 block inconclusive.
`CC1(C)C(C=C(Cl)Cl)C1C(=O)OCc1cccc(Oc2ccccc2)c1` (stereo not given) gave Apoferritin bind inactive, TRPV1 PAM inactive, TRPV1 agonist inactive, AT treatment 40µM and CBFb RUNX1 block inactive.
For Cc1c(F)c(F)c(COC(=O)C2C(/C=C(\Cl)C(F)(F)F)C2(C)C)c(F)c1F (stereo not given) the results were Apoferritin bind inactive and CBFb RUNX1 block inactive.
